Reference: PubChem BioAssay AID2289 (National Center for Advancing Translational Sciences (NCATS), 2010)
In all, about 340,000 compounds went through this assay and about 3,300 (0.97%) were called active. Roughly 9% stayed inconclusive and do not appear here. The call rests on the fitted dose curve; in most records, active means well fitted inhibition curve with a large enough effect; inconclusive means small, poorly fitted or top-dose-only effect, or effect the other way; inactive means flat fitted curve, though single readings scatter. This is one part of the list.

Assay: qHTS Assay for Modulators of miRNAs and/or Inhibitors of miR-21; further: nearly all actives have a fitted effect of over 55% in size
Settings: HeLa miR-21-FLuc reporter, luciferase luminescence, 48 h; actives lower the signal
Procedure, shortened: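 Compounds were titrated across several concentrations (up to approximately 40 uM) and incubated 48 hours with HeLa miR-21-FLuc reporter cells (miR-21 target sequence downstream of FLuc, endogenous miR-21). Readout was firefly luciferase luminescence after lytic detection reagent.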
Potency means the concentration at half of the fitted maximal effect.

Potency, active:
Cc1nc(NC(=O)c2cc3c(s2)CCCCC3)sc1C(=O)N(C)C 7.36 µM
Fc1cccc(C2NN=C(c3ccccc3)S2)c1 (stereo not drawn) 0.585 µM
O=C1NN(c2ccccc2)C(=O)/C1=C/c1coc2ccccc2c1=O 4.65 µM
CC1CCCCN1Cc1c(O)ccc2c(=O)c(-c3ccc(Cl)cc3)coc12 (stereo not drawn) 18.5 µM
COc1ccc(-c2cc(COc3ccccc3)on2)cc1 9.27 µM
Fc1ccc(OCc2cc(-c3ccccc3)no2)cc1 4.14 µM
CCCCNC(=O)c1nnn(-c2ccccc2)c1N 16.5 µM
CC(C)N1C(=O)S/C(=C\c2ccc(-c3ccc(Cl)c(C(=O)O)c3)o2)C1=O 0.293 µM
CCN=C1S/C(=C\c2ccc(-c3cccc(C(=O)O)c3)o2)C(=O)N1CC 0.656 µM
C#CCN1C(=O)S/C(=C\c2ccc(-c3ccc(C(=O)O)cc3C)o2)C1=O 3.29 µM
COC(=O)C(C)N1C(=O)S/C(=C\c2ccc(-c3ccc(C(=O)O)cc3C)o2)C1=O (stereo not drawn) 6.56 µM
COc1ccc(OC)c2c(N3CC(C)OC(C)C3)cc(C(F)(F)F)nc12 (stereo not drawn) 6.56 µM
O=C(Nc1ccccn1)c1sc2cccc(F)c2c1Cl 0.165 µM
Brc1cc(Br)c2nc(-c3ccc(N4CCOCC4)cc3)ccc2c1 14.7 µM
N#C/C(=C\c1cccnc1)c1nc2c(s1)CCCC2 2.61 µM
CCc1ccc(NC(=O)CSc2ccccn2)cc1 10.4 µM
CCc1ccc(NC(=O)CSc2nncn2-c2cccnc2)cc1 16.5 µM
Cc1cc(NC(=O)CCSc2ccccc2)ccc1Br 16.5 µM
CCc1ccc(NC(=O)CSc2ccc3nc(-c4ccc(OC)cc4)cn3n2)cc1 0.736 µM
Cc1ccc(NC(=O)CCSc2ccccn2)cc1 4.14 µM
Cc1cc(OCC(=O)N2CCCCCC2)ccc1[N+](=O)[O-] 5.85 µM
Cc1ccc(NC(=O)c2sccc2C)cc1[N+](=O)[O-] 4.14 µM
O=C(NC(=S)Nc1ccccc1[N+](=O)[O-])c1ccccc1 9.27 µM
O=C(CCc1ccccc1)Nc1ccccc1[N+](=O)[O-] 14.7 µM
O=C(Nc1ccccn1)Nc1ccccc1[N+](=O)[O-] 9.27 µM
Cc1ccc(NC(=O)c2ccc(C(C)(C)C)cc2)cc1[N+](=O)[O-] 5.21 µM
Cc1ccc(NC(=O)C2C3CCCCC32)cc1[N+](=O)[O-] (stereo not drawn) 13.1 µM
CC(C)COc1ccc(C(=O)Nc2ccccc2[N+](=O)[O-])cc1 8.26 µM
Cc1cc(NC(=O)c2ccccc2[N+](=O)[O-])ccc1Br 7.36 µM
CC(C)(C)c1cc(NC(=O)c2cccc([N+](=O)[O-])c2)no1 1.47 µM
O=C(Nc1ccccn1)c1cc2cc([N+](=O)[O-])ccc2s1 0.826 µM
CC(C)(C)c1ccc(C(=O)Nc2ccc([N+](=O)[O-])cn2)cc1 0.464 µM
CC(C)(C)c1ccc(NC(=O)c2ccccc2)c([N+](=O)[O-])c1 0.736 µM
Clc1ccc(-c2noc(CN3CCOCC3)n2)cc1 16.5 µM
c1ccc(OCCOc2cccc3cccnc23)cc1 13.1 µM
Brc1ccccc1OCCOc1cccc2cccnc12 11.7 µM
COc1cccc(OC)c1OCCCOc1cccc2cccnc12 7.36 µM
O=[N+]([O-])c1ccccc1OCCCOc1cccc2cccnc12 5.21 µM
CC(C)Sc1nc(SCC(=O)O)c2c3c(sc2n1)COC(C)(C)C3 9.27 µM
COCCCNC(=O)C1CCN(C(=O)c2oc3cc4sc(N(C)C)nc4cc3c2C)CC1 14.7 µM
Cc1ccccc1NC(=S)c1ccc2ccccc2n1 7.36 µM
Cc1ccc(C)c(NC(=S)c2ccc3ccccc3n2)c1 1.65 µM
N/C(=N\OC(=O)COc1ccc2ccccc2c1Br)c1ccccn1 7.36 µM
N/C(=N\OC(=O)COc1ccc2ccccc2c1Br)c1ccncc1 16.5 µM
CCOC(=O)c1c(NC(=O)CN2CCN(C)CC2)sc(C(=O)Nc2ccccc2)c1C 18.5 µM
COc1cc(/C=N/NS(=O)(=O)c2ccc3ccccc3c2)ccc1OCc1ccc(C(=O)O)cc1 0.414 µM
COc1cc(/C=N/NS(=O)(=O)c2ccc(C)cc2)ccc1OCc1cccc(C(=O)O)c1 0.464 µM
Cc1cc(SCC(=O)Nc2nsc(-c3ccc(C(C)(C)C)cc3)n2)nc2ccccc12 2.33 µM
O=C(N/N=C/c1ccc(N2CCOCC2)cc1)c1cccs1 3.29 µM
COC(=O)Nc1nnc(/C=C/c2ccc(OC)cc2)s1 4.14 µM
CC1CCN(C(=S)NCCc2ccccc2)CC1 2.93 µM
c1ccc(Nc2nnc(-c3cccnc3)s2)cc1 0.261 µM
Cc1ccc2c(c1)COc1c3ccc(C(=O)N4CCCCC4)cc3nn1-2 3.69 µM
Cc1ccc(C(=O)Nc2cc3c(cc2Cl)OCCCO3)cc1 1.31 µM
O=C(N=C1c2ccccc2CN1c1ccc(F)c(Cl)c1)c1cccnc1Cl 6.56 µM
CC(/C=C/c1ccc(OCc2ccccc2)cc1)=N\O 2.07 µM
COc1cccc(OCc2cc(C(=O)NCc3ccccn3)no2)c1 13.1 µM
O=c1n(Cc2ccccc2Cl)nc2n1-c1ccccc1SC2 10.4 µM
O=C(/C=C/c1ccc(F)cc1)NCCC1=CCCCC1 7.36 µM
Cc1ccc2nc(NC(=S)NC(=O)c3ccco3)sc2c1 0.736 µM
O=c1cc(-c2ccccc2Cl)oc2cc(O)cc(O)c12 10.4 µM
C/C(=N/NC(=O)c1ccccc1)C(=O)O 2.93 µM
COc1cc(/C=N/OCC(=O)NC2CCCCC2C)ccc1OCc1ccc(Cl)cc1 (stereo not drawn) 4.65 µM
